16 molecules from PubChem BioAssay (NCATS) can be followed below.

Experiment [1] concerns the target Cellular tumor antigen p53 (Homo sapiens) (UniProt P04637). The experiment can be described thus: Primary qHTS for small molecule compounds that upregulate eGFP-tagged delta133p53alpha (in N-terminal) cells. (AID 2060322).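 For activation: cells pre-induced with doxycycline then dosed without doxycycline; series mostly up to about 56 µM; 0% = DMSO vehicle and 100% = reference activator.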 Note: nearly all actives have a fitted effect of over 75% in size. Note: potency is the fitted concentration of half-maximal effect. Conditions: NCI-H358 eGFP-delta133p53alpha fluorescence, 24 h; activation: hits give high values. In outline: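 NCI-H358 cells pre-induced 24 h with 10 ng/ml doxycycline for eGFP-delta133p53alpha, plated dox-free and exposed 24 h at 37C to titrated compounds. Fixed, Hoechst-stained; gated GFP peak intensity by laser scanning cytometry, normalized to DMSO (0%) and 57.5 uM 5-azacytidine (100%).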

In experiment [2] the target is Aldehyde dehydrogenase, mitochondrial (Homo sapiens) (UniProt P05091). The experiment is described as follows: qHTS for Inhibitors of the Aldehyde Dehydrogenase Family (ALDH2) Primary screen (AID 2061308).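 Note: plate controls were vehicle for no effect and reference inhibitor for full effect; nearly all actives have a fitted effect of over 55% in size.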
Experiment [3] has as its target Retinaldehyde dehydrogenase 3 (Homo sapiens) (UniProt P47895). The experiment can be described thus: qHTS for Inhibitors of the Aldehyde Dehydrogenase Family (ALDH1A3) Primary screen (AID 2061315).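 Note: plate controls were DMSO vehicle for no effect and reference inhibitor for full effect.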
Experiment [4] is described as follows: BET inhibitor-based combinations targeting novel dependencies in MECOM-rearranged (r) AML: SET-2 cell line (AID 2202231).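 For viability: plate controls were DMSO treated cells for no effect and wells without cells for full effect.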 Note: nearly all actives have a fitted effect of over 35% in size. Note: potency is the fitted concentration of half-maximal effect. The note with it: SET-2 AML cells viability, CellTiter-Glo luminescence, 48 h; viability: hits give low values, concentration not given here. In outline: (§1)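 Luminescent ATP readout (CellTiter-Glo) after 48 hr drug exposure gives viability. Curves span 11 concentrations and are normalized to DMSO and empty wells. Activity is reported as area under the curve and its Z-transform within each cell line.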

Experiment [5] in a line: BET inhibitor-based combinations targeting novel dependencies in MECOM-rearranged (r) AML: OCI-AML3 cell line (AID 2202232). Note: nearly all actives have a fitted effect of over 35% in size. Note: potency is the fitted concentration of half-maximal effect. Conditions: Potency: OCI-AML3 viability. In outline:
as §1

Experiment [6] is described as follows: BET inhibitor-based combinations targeting novel dependencies in MECOM-rearranged (r) AML: MV-4-11 cell line (AID 2202233). Note: nearly all actives have a fitted effect of over 45% in size. Note: potency is the fitted concentration of half-maximal effect. In outline:
(§2)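 Luminescent ATP readout (CellTiter-Glo, 15 min at room temperature) after 48 hr drug exposure gave viability. Dose-response curves, normalized to DMSO and empty-well controls, were summarized as area under the curve and its mean-centred Z-score.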

Experiment [7] can be described thus: BET inhibitor-based combinations targeting novel dependencies in MECOM-rearranged (r) AML: UCSD-AML1 cell line (AID 2202235). Note: nearly all actives have a fitted effect of over 40% in size. Note: potency is the fitted concentration of half-maximal effect. In outline:
as §2

Experiment [8] in a line: BET inhibitor-based combinations targeting novel dependencies in MECOM-rearranged (r) AML: AML-191 cell line (AID 2202236; note: nearly all actives have a fitted effect of over 35% in size; note: potency is the fitted concentration of half-maximal effect). In outline:
as §1

Experiment [9] in a line: BET inhibitor-based combinations targeting novel dependencies in MECOM-rearranged (r) AML: AML-194 cell line (AID 2202237; note: nearly all actives have a fitted effect of over 40% in size; note: potency is the fitted concentration of half-maximal effect). In outline: as §1
Experiment [10] in a line: BET inhibitor-based combinations targeting novel dependencies in MECOM-rearranged (r) AML: HNT-34 cell line (AID 2202234). Note: nearly all actives have a fitted effect of over 35% in size. Note: potency is the fitted concentration of half-maximal effect. In outline: as §2

“And” between values parts separate entries of the source, which are not always exact repeats. Identical values can stand only once. Inconclusive results are not listed. A number with no mark means an inactive call. The source made the active and inactive calls. Calls come from the whole dose curve; as a rule, active = well fitted curve in the direction sought with a large enough effect; inconclusive = small, poorly fitted or top-dose-only effect, or another doubt; inactive = no such curve, though single readings can be large; an effect the other way counts as inactive or inconclusive.

Sequence of Cellular tumor antigen p53 (Homo sapiens) (P04637 whole entry, looked up): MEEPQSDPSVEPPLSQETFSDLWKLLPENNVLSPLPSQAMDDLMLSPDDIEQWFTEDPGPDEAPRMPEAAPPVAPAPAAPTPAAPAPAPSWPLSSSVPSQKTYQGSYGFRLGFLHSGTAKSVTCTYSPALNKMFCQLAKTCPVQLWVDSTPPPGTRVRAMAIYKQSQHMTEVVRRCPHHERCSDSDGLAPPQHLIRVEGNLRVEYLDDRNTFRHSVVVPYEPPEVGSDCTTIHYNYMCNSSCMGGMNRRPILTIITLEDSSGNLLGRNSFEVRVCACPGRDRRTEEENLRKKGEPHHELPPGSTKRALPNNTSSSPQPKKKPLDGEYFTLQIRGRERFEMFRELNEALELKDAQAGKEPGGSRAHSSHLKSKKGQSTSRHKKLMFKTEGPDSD

With `NC(=O)c1cccc2[nH]c(-c3ccc([C@H]4CCCN4)cc3F)nc12`, the activation in experiment [1] was 28.6%. Moreover, the Potency result in experiment [2], in experiment [3] and in [7] was “inactive” each time. For the same molecule, the Potency in experiment [4] is 20900 nM (active); in experiment [5], 20900 nM (active); in experiment [6], 16600 nM (active); in [8], 16600 nM (active).

For the molecule `CC[C@]12C=CCN3CC[C@@]4(c5cc([C@@]6(C(=O)OC)C[C@H]7C[C@@H](C(C)(F)F)CN(Cc8c6[nH]c6ccccc86)C7)c(OC)cc5N(C)[C@H]4[C@@](O)(C(=O)OC)[C@@H]1OC(C)=O)[C@@H]32`, the Potency is 199 nM (active) in experiment [1]; 783 nM (active) in experiment [4]; 124 nM (active) in [5]; 197 nM (active) in [6]; 139 nM (active) in experiment [7]; 69.8 nM (active) in [8]. Also, the Potency in experiment [9] is 139 nM (active). For the same molecule, the Potency result in experiment [2] and in experiment [3] was “inactive” in each case.

Regarding `COC(=O)c1ccc2c(C(=Nc3ccc(N(C)C(=O)CN4CCN(C)CC4)cc3)c3ccccc3)c(O)[nH]c2c1`, the activation in experiment [1] was 5.68%. Also, the Potency entry in experiment [2] and in [3] was “inactive” in each case. Further, the Potency was 11800 nM (active) in [4]; 10500 nM (active) in experiment [5]; 166 nM (active) in experiment [6]; 1320 nM (active) in [10]; 5250 nM (active) in [8]; 5250 nM (active) in experiment [9].

Consider `Cc1cc(Nc2cc(N3CCN(C)CC3)nc(/C=C/c3ccccc3)n2)n[nH]1`, for which the Potency in [1] was 30100 nM (active); in [4] it was 13200 nM (active); in experiment [5] it was 8330 nM (active); in experiment [6], 132 nM (active); in experiment [10] it was 525 nM (active); in [8], 2090 nM (active). Further, in experiment [9], the Potency was 1180 nM (active). Also, the Potency result in experiment [2] and in [3] was “inactive” throughout.

For the molecule `c1ccc2c(Oc3nc(Nc4ccc(N5CCOCC5)cc4)c4ncn(C5CCCCC5)c4n3)cccc2c1`, in experiment [1], the activation was 9.2% and -7.64%. The Potency entry in experiment [2], in [3], in [5], in experiment [7], in experiment [8] and in experiment [9] was “inactive” each time. The viability in experiment [4] was 101%. In addition, the Potency in [6] is 7420 nM (active).

`Cc1cccc(Nc2nc(N[C@@H]3CCCC[C@H]3N)ncc2C(N)=O)c1`: the activation in experiment [1] is 14.8%. Moreover, the Potency result in experiment [2] and in experiment [3] was “inactive” each time. Besides, the Potency in experiment [4] is 29500 nM (active); in [5] it was 16600 nM (active); in experiment [6] it was 2630 nM (active); in experiment [10], 18600 nM (active); in experiment [8] it was 18600 nM (active); in experiment [9], 16600 nM (active).

`C=C1C(=O)[C@@]23C(CC[C@@H]1[C@H]2O)[C@@]12CO[C@]3(O)[C@@H](O)[C@@H]1C(C)(C)CC[C@@H]2O` (stereo partly specified): the Potency is 27300 nM (active) in experiment [1]; 9340 nM (active) in [4]; 3320 nM (active) in [5]; 2630 nM (active) in experiment [6]; 5900 nM (active) in experiment [7]; 8330 nM (active) in experiment [8]. Further, the Potency in [9] was 11800 nM (active). Further, the Potency entry in experiment [2] and in experiment [3] was “inactive” in each case.

On to `Cc1cn2cc(C(=O)N(C)CCO)cc(N[C@@H]3CCOc4cccc(C)c43)c2n1`, for which the activation in experiment [1] was -18% and -4.46%. Further, the Potency result in [2], in experiment [3], in experiment [5], in [6], in experiment [10] and in experiment [8] was “inactive” in each case. Besides, the Potency result in [9] was “inactive”. Also, the viability in [4] is 112%.

For `O=C(O)CCCCCC(=O)NN=C1CCCC1`, the activation in experiment [1] was -11%. For the same molecule, the Potency result in [2], in [3], in [5], in [6], in [10] and in experiment [8] was “inactive” each time. Besides, the Potency result in experiment [9] is “inactive”. Also, the viability in experiment [4] was 108%.

On to `COc1cccc2c1c(O)c(C(=O)N(C)c1ccc(C(F)(F)F)cc1)c(=O)n2C`, for which, in experiment [1], the activation was 10.1%. In addition, the Potency result in [2], in [3], in [5], in [6], in [7] and in experiment [8] was “inactive” in each case. For the same molecule, the Potency entry in [9] was “inactive”. The viability in [4] is 40.7%.

In the case of `FC(F)(F)c1ccc(Nc2nc(-c3c(C(F)(F)F)nc4ccccn34)cs2)cc1`, the activation in experiment [1] was -3.82%. Further, the Potency result in experiment [2] and in experiment [3] was “inactive” throughout. The Potency was 833 nM (active) in [4]; 417 nM (active) in experiment [5]; 417 nM (active) in experiment [6]; 332 nM (active) in experiment [10]; 332 nM (active) in experiment [7]; 332 nM (active) in experiment [9].

Turning to `O=C1NC(=O)C(c2cnc3ccccn23)=C1c1cn2c3c(cc(F)cc13)CN(C(=O)N1CCCCC1)CC2`, the Potency was 30100 nM (active) in experiment [1]; 41.7 nM (active) in experiment [4]; 2950 nM (active) in [5]; 186 nM (active) in [6]; 1660 nM (active) in experiment [7]; 662 nM (active) in experiment [8]. The Potency in experiment [9] is 3720 nM (active). The Potency result in [2] and in [3] was “inactive” throughout.

Consider `O=C(Nc1ccc(Oc2ccnc3[nH]ccc23)c(F)c1)c1cccn(-c2ccc(F)cc2)c1=O`, for which, in experiment [1], the activation is -27.3% and -22.3%. Also, the Potency result in [2], in [3] and in experiment [7] was “inactive” in each case. Also, in experiment [4], the viability is 106%. The Potency is 13200 nM (active) in experiment [5], 29.5 nM (active) in [6], 2350 nM (active) in [8] and 8330 nM (active) in [9].

In the case of `COc1cc2c(Oc3ccc(NC(=O)C4(C(=O)Nc5ccc(F)cc5)CC4)cc3F)ccnc2cc1OCCCN1CCOCC1`, the Potency is 7570 nM (active) in experiment [1]; 23500 nM (active) in [4]; 11800 nM (active) in experiment [5]; 7.4 nM (active) in experiment [6]; 833 nM (active) in experiment [10]; 833 nM (active) in experiment [7]. The Potency in experiment [9] is 590 nM (active). In addition, the Potency entry in [2] and in [3] was “inactive” each time.

`CC(C)C[C@H](CO)Nc1nc(S[C@@H](C)c2ccccc2)nc2nc(N)sc12`: the activation in experiment [1] is 5.67%. The Potency entry in experiment [2], in experiment [3] and in experiment [7] was “inactive” each time. In addition, the values for the Potency in [4], in experiment [5] and in [6] were 23500 nM (active), 26300 nM (active) and 26300 nM (active), respectively.

For `FC(F)(F)c1ccc(/C=C/c2nc(COc3ccc(CCCCn4ccnn4)cc3)co2)cc1`, the activation in experiment [1] was 18.8%. Besides, the Potency entry in [2], in experiment [3], in [10], in experiment [7] and in [9] was “inactive” each time. Besides, the Potency is 74.2 nM (active) in [4], 372 nM (active) in [5] and 29.5 nM (active) in [6].
